Assay results taken from the supplement of paper PMC11732987, “Enantioselective OTUD7B fragment discovery through chemoproteomics screening and high-throughput optimisation” (Communications Chemistry, 2025).

Legend:
Test in all cases: log2 ratio of Biotin-Ahx-Ub-VS probe labelling (fragment/DMSO); higher = less target engagement (more negative = stronger competition), active = hit call of the paper (q ≤ 0.05, log2 ratio ≤ -1)
Settings in all cases: compound concentration: 200 uM; treatment time: 3 h
USP34 = USP34 (UniProt Q70CQ2)
In short: (§1)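 The table lists average log2 ratios of fragment over vehicle, from an unpaired t-test on global-median-normalised Spectronaut label-free quantities. Proteins with ≥2 unique peptides were used. Samples were HEK293T lysate (495 µg) treated in triplicate with fragment at 200 µM or vehicle for 3 h, then with Biotin-Ahx-Ub-VS (0.5 µM final) for 1 h, with labelled DUBs NeutrAvidin-enriched and run by diaPASEF LC-MS/MS.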

USP36 = target: T1, USP36 (UniProt Q9P275)
T1 sequence (whole entry): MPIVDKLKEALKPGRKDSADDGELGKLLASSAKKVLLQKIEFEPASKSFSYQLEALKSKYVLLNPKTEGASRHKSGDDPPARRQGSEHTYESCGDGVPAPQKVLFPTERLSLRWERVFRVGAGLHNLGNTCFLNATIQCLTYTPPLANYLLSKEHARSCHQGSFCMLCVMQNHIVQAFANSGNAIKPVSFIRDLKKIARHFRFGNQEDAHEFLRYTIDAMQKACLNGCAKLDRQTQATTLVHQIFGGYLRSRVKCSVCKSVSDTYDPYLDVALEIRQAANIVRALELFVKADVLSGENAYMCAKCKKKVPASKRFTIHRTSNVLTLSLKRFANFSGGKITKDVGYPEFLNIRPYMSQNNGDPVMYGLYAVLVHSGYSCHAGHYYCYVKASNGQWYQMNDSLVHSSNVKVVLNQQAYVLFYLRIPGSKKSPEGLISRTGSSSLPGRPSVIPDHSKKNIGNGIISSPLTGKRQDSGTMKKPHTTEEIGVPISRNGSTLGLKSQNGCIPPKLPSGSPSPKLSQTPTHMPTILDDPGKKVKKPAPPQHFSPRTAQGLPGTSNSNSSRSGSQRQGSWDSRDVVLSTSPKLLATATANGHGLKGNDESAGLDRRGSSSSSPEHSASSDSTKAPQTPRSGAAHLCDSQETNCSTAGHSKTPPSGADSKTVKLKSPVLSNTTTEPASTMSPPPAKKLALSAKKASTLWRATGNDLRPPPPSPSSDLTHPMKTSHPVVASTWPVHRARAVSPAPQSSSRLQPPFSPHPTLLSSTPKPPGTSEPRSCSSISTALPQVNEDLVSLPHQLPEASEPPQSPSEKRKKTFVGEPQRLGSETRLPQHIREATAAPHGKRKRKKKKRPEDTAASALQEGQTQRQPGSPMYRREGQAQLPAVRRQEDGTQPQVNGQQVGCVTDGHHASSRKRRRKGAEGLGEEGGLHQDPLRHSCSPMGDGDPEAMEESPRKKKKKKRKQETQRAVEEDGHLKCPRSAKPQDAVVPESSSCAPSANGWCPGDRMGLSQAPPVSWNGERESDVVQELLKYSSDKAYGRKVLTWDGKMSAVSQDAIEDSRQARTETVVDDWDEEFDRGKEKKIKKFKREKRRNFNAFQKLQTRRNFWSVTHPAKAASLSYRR
In short: as §1

USP38 = target: T2, USP38 (UniProt Q8NB14)
T2 sequence (whole entry): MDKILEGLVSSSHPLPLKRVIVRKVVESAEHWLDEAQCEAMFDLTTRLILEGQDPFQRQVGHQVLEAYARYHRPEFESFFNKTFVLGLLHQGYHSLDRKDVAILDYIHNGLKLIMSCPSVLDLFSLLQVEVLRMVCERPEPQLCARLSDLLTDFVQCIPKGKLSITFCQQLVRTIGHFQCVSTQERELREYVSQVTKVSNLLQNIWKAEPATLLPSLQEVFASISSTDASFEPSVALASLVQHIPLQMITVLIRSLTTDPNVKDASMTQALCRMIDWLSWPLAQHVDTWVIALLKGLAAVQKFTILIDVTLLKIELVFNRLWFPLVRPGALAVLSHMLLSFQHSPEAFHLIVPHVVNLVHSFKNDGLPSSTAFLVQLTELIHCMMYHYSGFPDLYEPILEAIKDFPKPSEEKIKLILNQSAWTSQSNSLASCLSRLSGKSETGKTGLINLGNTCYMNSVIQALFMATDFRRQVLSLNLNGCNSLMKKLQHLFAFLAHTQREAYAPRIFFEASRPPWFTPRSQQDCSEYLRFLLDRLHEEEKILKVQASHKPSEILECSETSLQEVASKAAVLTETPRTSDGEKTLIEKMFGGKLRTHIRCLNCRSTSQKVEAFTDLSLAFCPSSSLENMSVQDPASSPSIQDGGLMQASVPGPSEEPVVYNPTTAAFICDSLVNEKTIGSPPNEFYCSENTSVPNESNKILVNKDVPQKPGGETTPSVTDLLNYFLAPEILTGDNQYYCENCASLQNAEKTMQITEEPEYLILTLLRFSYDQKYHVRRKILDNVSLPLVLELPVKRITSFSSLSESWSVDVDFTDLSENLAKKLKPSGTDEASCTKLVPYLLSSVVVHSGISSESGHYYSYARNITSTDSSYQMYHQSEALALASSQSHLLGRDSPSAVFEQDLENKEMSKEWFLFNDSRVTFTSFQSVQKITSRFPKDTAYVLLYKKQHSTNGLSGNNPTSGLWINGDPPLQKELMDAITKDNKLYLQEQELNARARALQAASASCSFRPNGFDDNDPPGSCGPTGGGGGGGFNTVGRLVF
In short: as §1

USP39 = target: T3, USP39 (UniProt Q53GS9)
T3 sequence (whole entry): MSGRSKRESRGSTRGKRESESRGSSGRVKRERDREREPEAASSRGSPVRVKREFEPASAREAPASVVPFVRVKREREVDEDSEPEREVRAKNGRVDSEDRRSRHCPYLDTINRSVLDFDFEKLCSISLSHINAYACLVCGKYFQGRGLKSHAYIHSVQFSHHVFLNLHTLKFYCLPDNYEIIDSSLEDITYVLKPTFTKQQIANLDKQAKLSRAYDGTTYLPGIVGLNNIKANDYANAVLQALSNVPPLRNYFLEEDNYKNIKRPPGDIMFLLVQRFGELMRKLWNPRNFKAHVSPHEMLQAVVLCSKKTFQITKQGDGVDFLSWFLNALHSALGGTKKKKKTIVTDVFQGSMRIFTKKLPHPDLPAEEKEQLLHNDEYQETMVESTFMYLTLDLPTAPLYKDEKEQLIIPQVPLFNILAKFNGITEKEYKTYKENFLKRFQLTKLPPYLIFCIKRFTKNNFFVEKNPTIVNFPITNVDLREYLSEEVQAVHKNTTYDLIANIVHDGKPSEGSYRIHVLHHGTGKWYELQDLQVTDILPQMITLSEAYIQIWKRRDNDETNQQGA
In short: as §1

USP4 = target: T4, USP4 (UniProt Q13107)
T4 sequence (whole entry): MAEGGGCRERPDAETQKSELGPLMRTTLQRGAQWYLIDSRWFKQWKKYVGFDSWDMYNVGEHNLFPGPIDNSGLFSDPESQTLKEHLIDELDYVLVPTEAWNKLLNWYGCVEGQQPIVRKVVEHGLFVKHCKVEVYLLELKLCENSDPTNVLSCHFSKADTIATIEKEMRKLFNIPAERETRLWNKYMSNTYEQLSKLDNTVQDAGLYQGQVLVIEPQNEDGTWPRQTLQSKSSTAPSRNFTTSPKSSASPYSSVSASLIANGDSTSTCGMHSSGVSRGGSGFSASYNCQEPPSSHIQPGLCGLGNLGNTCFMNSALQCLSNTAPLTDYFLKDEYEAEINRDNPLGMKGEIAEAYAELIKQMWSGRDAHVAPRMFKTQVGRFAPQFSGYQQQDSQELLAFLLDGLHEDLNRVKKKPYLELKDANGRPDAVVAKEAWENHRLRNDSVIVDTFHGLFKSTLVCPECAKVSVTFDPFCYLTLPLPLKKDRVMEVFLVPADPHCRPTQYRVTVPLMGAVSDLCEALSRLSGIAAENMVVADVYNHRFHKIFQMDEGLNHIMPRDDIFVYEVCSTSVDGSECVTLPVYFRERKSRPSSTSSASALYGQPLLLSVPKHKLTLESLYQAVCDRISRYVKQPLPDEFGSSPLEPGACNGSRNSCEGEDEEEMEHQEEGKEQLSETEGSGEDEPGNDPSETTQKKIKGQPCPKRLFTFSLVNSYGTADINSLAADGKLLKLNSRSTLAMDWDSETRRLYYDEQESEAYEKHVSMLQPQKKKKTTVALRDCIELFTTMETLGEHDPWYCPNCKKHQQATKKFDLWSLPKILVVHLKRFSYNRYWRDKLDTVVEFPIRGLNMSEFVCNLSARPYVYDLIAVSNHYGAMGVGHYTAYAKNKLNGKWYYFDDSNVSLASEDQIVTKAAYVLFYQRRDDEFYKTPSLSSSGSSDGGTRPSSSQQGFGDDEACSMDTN
In short: as §1

Measured: log2 ratio of Biotin-Ahx-Ub-VS probe labelling

Chain of USP34 (Q70CQ2 whole entry, the tested form may be a part): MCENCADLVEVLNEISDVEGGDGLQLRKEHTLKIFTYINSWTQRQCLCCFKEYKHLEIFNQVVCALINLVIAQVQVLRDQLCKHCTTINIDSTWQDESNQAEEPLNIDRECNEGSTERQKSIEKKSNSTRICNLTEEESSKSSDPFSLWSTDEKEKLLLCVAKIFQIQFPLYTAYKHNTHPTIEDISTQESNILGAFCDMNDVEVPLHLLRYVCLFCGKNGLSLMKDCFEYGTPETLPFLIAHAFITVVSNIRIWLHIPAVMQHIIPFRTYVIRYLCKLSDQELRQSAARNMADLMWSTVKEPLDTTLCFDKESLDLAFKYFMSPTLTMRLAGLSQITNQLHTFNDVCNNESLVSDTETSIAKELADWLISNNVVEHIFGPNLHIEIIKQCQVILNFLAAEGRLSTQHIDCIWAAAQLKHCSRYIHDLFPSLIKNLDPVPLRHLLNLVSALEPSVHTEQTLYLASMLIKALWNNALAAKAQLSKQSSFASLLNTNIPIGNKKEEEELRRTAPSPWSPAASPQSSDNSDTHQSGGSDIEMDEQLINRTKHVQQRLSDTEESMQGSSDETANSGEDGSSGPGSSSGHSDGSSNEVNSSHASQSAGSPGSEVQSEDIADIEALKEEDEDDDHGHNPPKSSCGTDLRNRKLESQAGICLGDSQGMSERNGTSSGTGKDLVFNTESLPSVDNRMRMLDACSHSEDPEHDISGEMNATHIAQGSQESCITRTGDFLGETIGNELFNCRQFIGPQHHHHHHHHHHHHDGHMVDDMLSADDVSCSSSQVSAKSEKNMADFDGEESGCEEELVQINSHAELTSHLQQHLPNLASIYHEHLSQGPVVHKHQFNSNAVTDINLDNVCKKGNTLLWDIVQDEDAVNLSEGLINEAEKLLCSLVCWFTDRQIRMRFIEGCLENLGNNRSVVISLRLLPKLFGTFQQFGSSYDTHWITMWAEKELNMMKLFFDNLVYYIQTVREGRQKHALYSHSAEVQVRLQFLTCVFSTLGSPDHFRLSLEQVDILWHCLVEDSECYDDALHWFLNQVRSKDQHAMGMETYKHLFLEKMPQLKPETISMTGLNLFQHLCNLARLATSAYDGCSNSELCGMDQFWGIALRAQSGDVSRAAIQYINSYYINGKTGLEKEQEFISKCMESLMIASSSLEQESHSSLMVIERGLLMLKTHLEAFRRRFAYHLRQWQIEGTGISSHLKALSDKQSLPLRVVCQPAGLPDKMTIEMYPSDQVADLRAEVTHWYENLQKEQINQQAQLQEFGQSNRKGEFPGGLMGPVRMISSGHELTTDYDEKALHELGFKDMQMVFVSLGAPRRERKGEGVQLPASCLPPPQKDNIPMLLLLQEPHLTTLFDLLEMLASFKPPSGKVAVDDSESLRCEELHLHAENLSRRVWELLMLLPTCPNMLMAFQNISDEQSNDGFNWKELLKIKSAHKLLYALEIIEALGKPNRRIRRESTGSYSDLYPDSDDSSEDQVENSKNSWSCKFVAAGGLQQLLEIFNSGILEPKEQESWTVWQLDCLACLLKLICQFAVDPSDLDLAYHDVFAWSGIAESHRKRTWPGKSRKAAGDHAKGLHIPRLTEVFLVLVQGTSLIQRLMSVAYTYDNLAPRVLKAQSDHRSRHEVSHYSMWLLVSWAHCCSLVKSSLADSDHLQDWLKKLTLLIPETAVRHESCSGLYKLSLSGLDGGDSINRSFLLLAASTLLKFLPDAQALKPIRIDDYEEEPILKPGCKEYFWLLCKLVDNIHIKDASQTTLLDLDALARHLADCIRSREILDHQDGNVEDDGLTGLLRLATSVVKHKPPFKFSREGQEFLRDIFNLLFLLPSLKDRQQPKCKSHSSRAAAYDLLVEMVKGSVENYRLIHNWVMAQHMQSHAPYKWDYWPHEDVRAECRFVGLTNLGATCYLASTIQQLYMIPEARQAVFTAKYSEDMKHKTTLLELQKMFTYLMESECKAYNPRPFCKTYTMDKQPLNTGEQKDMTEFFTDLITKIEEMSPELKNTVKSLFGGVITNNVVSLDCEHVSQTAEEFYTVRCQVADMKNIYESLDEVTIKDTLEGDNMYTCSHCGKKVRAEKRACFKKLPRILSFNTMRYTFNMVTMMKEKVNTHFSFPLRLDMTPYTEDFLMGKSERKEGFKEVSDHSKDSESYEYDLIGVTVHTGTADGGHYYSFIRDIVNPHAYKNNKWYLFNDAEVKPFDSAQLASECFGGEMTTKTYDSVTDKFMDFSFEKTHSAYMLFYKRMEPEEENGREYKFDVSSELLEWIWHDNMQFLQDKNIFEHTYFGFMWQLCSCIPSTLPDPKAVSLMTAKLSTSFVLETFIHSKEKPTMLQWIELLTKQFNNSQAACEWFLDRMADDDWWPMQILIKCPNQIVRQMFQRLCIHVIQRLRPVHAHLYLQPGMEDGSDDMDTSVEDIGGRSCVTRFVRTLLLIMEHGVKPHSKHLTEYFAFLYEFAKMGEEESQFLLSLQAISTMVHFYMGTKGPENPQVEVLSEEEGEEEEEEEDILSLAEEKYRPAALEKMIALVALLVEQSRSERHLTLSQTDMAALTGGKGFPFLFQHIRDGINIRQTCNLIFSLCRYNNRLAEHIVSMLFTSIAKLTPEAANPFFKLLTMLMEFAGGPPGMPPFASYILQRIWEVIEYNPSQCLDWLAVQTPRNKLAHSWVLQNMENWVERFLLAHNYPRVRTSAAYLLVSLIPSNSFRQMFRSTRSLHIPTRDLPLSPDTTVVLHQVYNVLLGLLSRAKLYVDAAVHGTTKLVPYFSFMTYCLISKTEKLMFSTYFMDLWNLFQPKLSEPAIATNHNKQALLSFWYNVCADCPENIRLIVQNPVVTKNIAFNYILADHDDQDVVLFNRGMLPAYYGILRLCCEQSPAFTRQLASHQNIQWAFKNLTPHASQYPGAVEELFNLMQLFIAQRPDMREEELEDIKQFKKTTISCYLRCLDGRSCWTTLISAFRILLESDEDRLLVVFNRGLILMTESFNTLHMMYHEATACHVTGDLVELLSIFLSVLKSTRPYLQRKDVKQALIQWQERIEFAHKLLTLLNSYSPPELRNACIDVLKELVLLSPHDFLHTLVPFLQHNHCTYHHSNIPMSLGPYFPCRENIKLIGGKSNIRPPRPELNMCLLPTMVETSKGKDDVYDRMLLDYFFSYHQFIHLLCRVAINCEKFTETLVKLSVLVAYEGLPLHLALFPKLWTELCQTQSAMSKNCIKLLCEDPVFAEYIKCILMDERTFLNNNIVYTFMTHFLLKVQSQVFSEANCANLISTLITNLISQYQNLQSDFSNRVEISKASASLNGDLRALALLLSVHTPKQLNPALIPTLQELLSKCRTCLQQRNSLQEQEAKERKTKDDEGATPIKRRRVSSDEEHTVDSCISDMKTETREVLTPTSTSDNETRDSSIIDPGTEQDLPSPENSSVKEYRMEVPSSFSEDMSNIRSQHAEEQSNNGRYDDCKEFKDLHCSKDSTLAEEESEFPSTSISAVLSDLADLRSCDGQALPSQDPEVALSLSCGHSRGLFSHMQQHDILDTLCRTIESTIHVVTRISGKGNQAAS

Cc1cc(C2CCCN2C(=O)CCl)nn1C.Cl (stereo not given)
inactive: USP34 -0.179 | USP36 -0.0531 | USP38 -0.227 | USP39 -0.281 | USP4 -0.154
